Common to all, as to assay: yeast three-hybrid, YBZ-1, SC-Leu-His + 0.5 mM 3-AT, 4 days
Holding throughout (details): tags: N-Gal4 AD-HA kept; label: inside an RPR1-promoter hybrid RNA with tandem MS2 sites; ssRNA

Assay [1] concerns the target PUM1 PUF domain R3-LRL (Homo sapiens, UniProt Q14671 828-1176, C935L;Q939L). A digest of the protocol:
(§1)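 Matching RNA elements and Pumilio-1 PUF domain libraries, randomized at the three base-contacting residues of every repeat, were co-expressed from a centromeric plasmid in strain YBZ-1 (LexA–MS2 coat fusion, HIS3 reporter). The repeat regions were PCR-amplified and Illumina-sequenced from cells grown four days on SC-Leu (input) or SC-Leu-His + 0.5 mM 3-AT (selection). The interaction score is the log change in variant frequency from input to selection. It is computed in log2, with a pseudocount of 1 for absent variants.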

Assay [2] has as its target PUM1 PUF domain R2-RRV (Homo sapiens, UniProt Q14671 828-1176, N899R;Y900R;Q903V). A digest of the protocol:
as §1

For assay [3], the target named is PUM1 PUF domain R1-KYV (Homo sapiens, UniProt Q14671 828-1176, S863K;R864Y;Q867V). The essentials: as §1
Assay [4] deals with PUM1 PUF domain R4-DRI (Homo sapiens, UniProt Q14671 828-1176, N971D;H972R;Q975I). The essentials:
as §1

Assay [5] concerns the target PUM1 PUF domain R4-SRS (Homo sapiens, UniProt Q14671 828-1176, N971S;H972R;Q975S). A digest of the protocol: as §1
The target in assay [6] is PUM1 PUF domain R3-SSQ (Homo sapiens, UniProt Q14671 828-1176, C935S;R936S). A digest of the protocol: as §1
In assay [7] the target is PUM1 PUF domain R3-VCI (Homo sapiens, UniProt Q14671 828-1176, C935V;R936C;Q939I). A digest of the protocol: as §1
Assay [8] concerns the target PUM1 PUF domain R5-RCD (Homo sapiens, UniProt Q14671 828-1176, C1007R;R1008C;Q1011D). A digest of the protocol:
as §1

Assay [9] has as its target PUM1 PUF domain R5-KRA (Homo sapiens, UniProt Q14671 828-1176, C1007K;Q1011A). The essentials: as §1
Assay [10] addresses PUM1 PUF domain R5-KNL (Homo sapiens, UniProt Q14671 828-1176, C1007K;R1008N;Q1011L). A digest of the protocol: as §1

The text below walks through data of PMC8384837, “Expanding the binding specificity for RNA recognition by a PUF domain”.

Consider “GGCUAGAACUAGUGGAUCCCCCGGCGCCCGGCGGCUCGAGCCCGGGUAAGUGUAAGUAGUCUGCAUGCCGCCGGGCGCCAUGCCUGCAGGUCGACUCUAGAAAACAUG”, for which, in assay [1], the binding signal is 2.89 log2 enrichment (interaction score).
Take “GGCUAGAACUAGUGGAUCCCCCGGCGCCCGGCGGCUCGAGCCCGGGUAAGUGUAAAGAGUCUGCAUGCCGCCGGGCGCCAUGCCUGCAGGUCGACUCUAGAAAACAUG”: in [2], the binding signal is 2.5 log2 enrichment (interaction score).
For the sequence “GGCUAGAACUAGUGGAUCCCCCGGCGCCCGGCGGCUCGAGCCCGGGUAAGUGUAAAUUGUCUGCAUGCCGCCGGGCGCCAUGCCUGCAGGUCGACUCUAGAAAACAUG”, in assay [3], the binding signal was 2.06 log2 enrichment (interaction score).
On to “GGCUAGAACUAGUGGAUCCCCCGGCGCCCGGCGGCUCGAGCCCGGGUAAGUGUAAAUAGUCUGCAUGCCGCCGGGCGCCAUGCCUGCAGGUCGACUCUAGAAAACAUG”, for which the binding signal is 5.23 log2 enrichment (interaction score) in assay [4], 3.11 log2 enrichment (interaction score) in [5], 2.66 log2 enrichment (interaction score) in [6] and 2.74 log2 enrichment (interaction score) in assay [7].
Consider “GGCUAGAACUAGUGGAUCCCCCGGCGCCCGGCGGCUCGAGCCCGGGUAAGUGUUAAUAGUCUGCAUGCCGCCGGGCGCCAUGCCUGCAGGUCGACUCUAGAAAACAUG”, for which the results for the binding signal in assay [8] and in assay [9] were 2.68 log2 enrichment (interaction score) and 0.81 log2 enrichment (interaction score), respectively.
Turning to “GGCUAGAACUAGUGGAUCCCCCGGCGCCCGGCGGCUCGAGCCCGGGUAAGUGUCAAUAGUCUGCAUGCCGCCGGGCGCCAUGCCUGCAGGUCGACUCUAGAAAACAUG”, the values for the binding signal in assay [10], in [8] and in [9] were 4.73 log2 enrichment (interaction score), 3.7 log2 enrichment (interaction score) and 2.92 log2 enrichment (interaction score), respectively.
In the case of “GGCUAGAACUAGUGGAUCCCCCGGCGCCCGGCGGCUCGAGCCCGGGUAAGUGUAUAUAGUCUGCAUGCCGCCGGGCGCCAUGCCUGCAGGUCGACUCUAGAAAACAUG”, in assay [5], the binding signal was 0.95 log2 enrichment (interaction score).
With “GGCUAGAACUAGUGGAUCCCCCGGCGCCCGGCGGCUCGAGCCCGGGUAAGUGUAAUUAGUCUGCAUGCCGCCGGGCGCCAUGCCUGCAGGUCGACUCUAGAAAACAUG”, the binding signal in assay [1] is 0.28 log2 enrichment (interaction score).
On to “GGCUAGAACUAGUGGAUCCCCCGGCGCCCGGCGGCUCGAGCCCGGGUAAGUGUACAUAGUCUGCAUGCCGCCGGGCGCCAUGCCUGCAGGUCGACUCUAGAAAACAUG”, for which the binding signal in assay [5] was 1.59 log2 enrichment (interaction score).
